The source made the active and inactive calls. Calls follow the shape of the dose curve; as a rule, active = well fitted curve in the direction sought with a large enough effect; inconclusive = small, poorly fitted or top-dose-only effect, or another doubt; inactive = no such curve, though single readings can be large or run the other way.
Assay: Validation qHTS assay for inhibitors of Activation Induced Cytidine Deaminase (AID): UDG Counterscreen signal (AID 1347427); also: 0% is about no effect
Conditions: biochemical UDG counterscreen, fluorescence signal; series mostly up to 115 µM; activity, negative = inhibition: at the top concentration
Method in brief: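 Counterscreen read of UDG activity (2 U/mL, 4/3x) in the FRET deamination format with AID (1 uM, 4/3x), DJC20/DJC23 substrates (250 nM, 4x), 4 h at room temperature. NaOH stop, fluorescence at 560 ex/665 em.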

| Compound | activity, negative = inhibition |
| --- | --- |
| CC(N)(Cc1ccc(O)cc1)C(=O)O (stereo not given) | 5.26% (inactive) |
| CC(C)NCC(O)COc1ccc(CC(N)=O)cc1 (stereo not given) | 4.29% (inactive) |
| NC(=O)CNCCC(c1ccccc1)c1ccccc1 | 16.6% (inactive) |
| C[C@](Cc1ccc(O)c(O)c1)(NN)C(=O)O | 0.959% (inactive) |
| CC(O)C(O)[C@H]1CNc2nc(N)[nH]c(=O)c2N1 (stereo not given in full) | 13% (inactive) |
| Brc1c(Br)c(Br)c2[nH]cnc2c1Br | 11.8% (inactive) |
| COc1ccc(NC(=O)c2ccc(-c3ccc(-c4noc(C)n4)cc3C)cc2)cc1N1CCN(C)CC1 | -5.2% (inactive) |
| NCC(O)C1CCCCCCC1 (stereo not given) | 14.4% (inactive) |
| COc1ccc(-c2cc3ncc(C)n3c(Nc3ncccc3C(N)=O)n2)cc1OC | 11.4% (inactive) |
| O[Si](CCCN1CCCCC1)(c1ccc(F)cc1)C1CCCCC1 (stereo not given) | -4.7% (inactive) |
| c1ccc2c(c1)CCC[C@H]2Nc1nc2ccccc2[nH]1 | -1.13% (inactive) |
| N[C@@H](CCC(=O)N[C@H](CSN=O)C(=O)NCC(=O)O)C(=O)O | 13.1% (inactive) |
| COc1ccc2c(c1)c(CC(=O)O)c(C)n2Cc1ccc(Cl)cc1 | -3.22% (inactive) |
| CCCCC[C@H](CC(=O)NO)C(=O)N[C@H](C(=O)N1CCC[C@H]1CO)C(C)C | 18.2% (inactive) |
| Nc1ccc2c3c(cccc13)C(=O)NC2=O | 3.97% (inactive) |
| CCCc1c(OCCCOc2ccc(OCC(=O)O)cc2)ccc(C(C)=O)c1O | 12.7% (inactive) |
| NC(C(=O)N[C@@H]1C(=O)N2C(C(=O)O)=C(Cl)CS[C@H]12)c1ccccc1 (stereo not given in full) | 12.4% (inactive) |
| CSC(N)=NCCC[C@H](N)C(=O)O | 4.42% (inactive) |
| CN1C2CCC1CC(OC(c1ccccc1)c1ccccc1)C2 (stereo not given) | 9.6% (inactive) |
| O=C1OC(=O)C2C3CCC(O3)C12 (stereo not given) | 14.3% (inactive) |

Source: PubChem BioAssay (NCATS)
